These results are taken from PubChem BioAssay (NCI).

The panel holds about 79,000 compounds, 15% with a hit somewhere; the sample as a whole holds those more often. Values without a mark were called inactive. The source made the active and inactive calls. Rule as the data show it: active = growth inhibition above about 70%; inactive = the rest.

Experiment [1] is described as follows: NCI Yeast Anticancer Drug Screen. Data for the rad50 strain (AID 155).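 Also: 0% = growth of vehicle-only cultures of the same strain.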 The conditions noted are these: S. cerevisiae rad50 strain growth inhibition, stronger effect = higher value. In short, it runs like this:
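Inhibition values express reduced yeast growth in compound-treated cultures relative to vehicle-treated controls.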

Experiment [2] is described as follows: NCI Yeast Anticancer Drug Screen. Data for the mec2-1 strain (AID 157). As to conditions: S. cerevisiae mec2-1 strain, stronger effect = higher value. A digest of the protocol:
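Readout is yeast growth inhibition, normalised to vehicle-treated controls, in the mec2-1 strain exposed to compound.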

Experiment [3] is described as follows: NCI Yeast Anticancer Drug Screen. Data for the sgs1 mgt1 strain (AID 161).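 Also: 0% = growth of cultures given vehicle only.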 As to conditions: S. cerevisiae sgs1 mgt1 strain, stronger effect = higher value. A digest of the protocol:
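Compounds are added to genetically altered yeast, and growth is compared with cultures given vehicle alone to give percent inhibition.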

Experiment [4] can be described thus: NCI Yeast Anticancer Drug Screen. Data for the cln2 rad14 strain (AID 165).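 Also: 0% = growth equal to vehicle treated cultures.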 The conditions noted are these: S. cerevisiae cln2 rad14 strain, stronger effect = higher value. A digest of the protocol: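 Relative to vehicle controls, growth inhibition of compound-treated cln2 rad14 yeast was recorded.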
The nature of experiment [5]: NCI Yeast Anticancer Drug Screen. Data for the bub3 strain (AID 167). The conditions noted are these: S. cerevisiae bub3 mutant strain, stronger effect = higher value. In short, it runs like this:
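Steps: expose the mutant yeast strain to compound; grow alongside vehicle-treated cultures; measure growth; express inhibition against the vehicle cultures.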

Experiment [6] in a line: NCI Yeast Anticancer Drug Screen. Data for the mlh1 rad18 strain (AID 175). As to conditions: S. cerevisiae mlh1 rad18 strain growth inhibition, stronger effect = higher value. A digest of the protocol:
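Test agents were incubated with a yeast strain of defined genotype (DNA damage repair defect). Inhibition of growth was derived by comparison with vehicle-exposed cultures.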

The mark [7] stands for this setting: at 5.0 µM (retest, dose inferred, filed as 0.5).
[8] abbreviates: at 50.0 µM (retest, dose inferred, filed as 5.0).

For `O=C1CCCC1CN1CCOCC1` (stereo not given), the growth inhibition in experiment [1] (setting [7]) was 5%; in experiment [1] (setting [8]), 97% (active); in experiment [1] (at 50.0 µM) it was 75% (active); in experiment [2] (setting [7]) it was -21%; in experiment [2] (setting [8]) it was 97% (active); in experiment [2] (at 50.0 µM), 75.7% (active). In addition, the growth inhibition was -32% in experiment [3] (setting [7]); 75% (active) in experiment [3] (setting [8]); 82% (active) in experiment [3] (at 50.0 µM); 6% in experiment [4] (setting [7]); 66% in experiment [4] (setting [8]); 64.4% in experiment [4] (at 50.0 µM). The growth inhibition in experiment [5] (setting [7]) is -20%; in experiment [5] (setting [8]), 96% (active); in experiment [5] (at 50.0 µM) it was 84.5% (active); in experiment [6] (setting [7]), -6%; in experiment [6] (setting [8]) it was 99% (active); in experiment [6] (at 50.0 µM), 83.5% (active).

For `O=C(OCCC1CCCCC1)c1cc([N+](=O)[O-])cc([N+](=O)[O-])c1`, the growth inhibition in experiment [1] (setting [7]) is 4%; in experiment [1] (setting [8]), 79% (active); in experiment [1] (at 50.0 µM), 83.1% (active); in experiment [2] (setting [7]), 13%; in experiment [2] (setting [8]), 76% (active); in experiment [2] (at 50.0 µM) it was 75% (active). Further, the growth inhibition was 10% in experiment [3] (setting [7]); 70% (active) in experiment [3] (setting [8]); 90.3% (active) in experiment [3] (at 50.0 µM); 6% in experiment [4] (setting [7]); 71% (active) in experiment [4] (setting [8]); 80.5% (active) in experiment [4] (at 50.0 µM). The growth inhibition in experiment [5] (setting [7]) was 5%; in experiment [5] (setting [8]) it was 82% (active); in experiment [5] (at 50.0 µM) it was 88.5% (active); in experiment [6] (setting [7]), 12%; in experiment [6] (setting [8]), 86% (active); in experiment [6] (at 50.0 µM) it was 89.8% (active).

For `CCCCCC/C=C\CCCCCCCCCc1c(O)c(OC)cc(O)c1CN(C)C`, the growth inhibition in experiment [1] (setting [7]) was 5%; in experiment [1] (setting [8]), 94% (active); in experiment [1] (at 50.0 µM), 80.7% (active); in experiment [2] (setting [7]), -17%; in experiment [2] (setting [8]), 94% (active); in experiment [2] (at 50.0 µM), 88.3% (active). Further, the growth inhibition in experiment [3] (setting [7]) was 15%; in experiment [3] (setting [8]) it was 96% (active); in experiment [3] (at 50.0 µM) it was 87.1% (active); in experiment [4] (setting [7]), 13%; in experiment [4] (setting [8]), 30%; in experiment [4] (at 50.0 µM) it was 86.2% (active). Further, the growth inhibition in experiment [5] (setting [7]) was 5%; in experiment [5] (setting [8]), 96% (active); in experiment [5] (at 50.0 µM) it was 80.8% (active); in experiment [6] (setting [7]), 2%; in experiment [6] (setting [8]), 94% (active); in experiment [6] (at 50.0 µM), 79.6% (active).

For `CN(C)CC1CCC2=C(C1=O)C(c1ccc(Cl)c(Cl)c1)C1=C(CCC(CN(C)C)C1=O)O2` (stereo not given), the growth inhibition in experiment [1] (setting [7]) is 14%; in experiment [1] (setting [8]), 11%; in experiment [1] (at 50.0 µM), 75.5% (active); in experiment [2] (setting [7]), -4%; in experiment [2] (setting [8]) it was -13%; in experiment [2] (at 50.0 µM), 49.9%. Also, the growth inhibition is -5% in experiment [3] (setting [7]); 19% in experiment [3] (setting [8]); 47.6% in experiment [3] (at 50.0 µM); 6% in experiment [4] (setting [7]); -3% in experiment [4] (setting [8]); -17.2% in experiment [4] (at 50.0 µM). In addition, the growth inhibition is -5% in experiment [5] (setting [7]); 2% in experiment [5] (setting [8]); 3.75% in experiment [5] (at 50.0 µM); 4% in experiment [6] (setting [7]); 1% in experiment [6] (setting [8]); 48.5% in experiment [6] (at 50.0 µM).

In the case of `O=C1Oc2cc3c(c4cccc1c24)OCN(c1ccccc1)C3`, the growth inhibition in experiment [1] (setting [7]) was -22%; in experiment [1] (setting [8]) it was 25%; in experiment [1] (at 50.0 µM), 62.5%; in experiment [2] (setting [7]), -24%; in experiment [2] (setting [8]) it was 19%; in experiment [2] (at 50.0 µM) it was 49.9%. In addition, the growth inhibition was -11% in experiment [3] (setting [7]); 18% in experiment [3] (setting [8]); 78.2% (active) in experiment [3] (at 50.0 µM); -15% in experiment [4] (setting [7]); 15% in experiment [4] (setting [8]); 35% in experiment [4] (at 50.0 µM). For the same compound, the growth inhibition in experiment [5] (setting [7]) is -17%; in experiment [5] (setting [8]) it was 25%; in experiment [5] (at 50.0 µM), 49%; in experiment [6] (setting [7]), -5%; in experiment [6] (setting [8]) it was 49%; in experiment [6] (at 50.0 µM), 58%.

Consider `COc1ccccc1NC(=O)O/N=C(/Cl)C(C)C`, for which the growth inhibition in experiment [1] (setting [7]) is 1%; in experiment [1] (setting [8]), 70% (active); in experiment [1] (at 50.0 µM) it was -4.65%; in experiment [2] (setting [7]), 3%; in experiment [2] (setting [8]) it was 70% (active); in experiment [2] (at 50.0 µM), 52%. Also, the growth inhibition in experiment [3] (setting [7]) was -32%; in experiment [3] (setting [8]), 71% (active); in experiment [3] (at 50.0 µM), 37.6%; in experiment [4] (setting [7]), 40%; in experiment [4] (setting [8]), 28%; in experiment [4] (at 50.0 µM) it was 31.9%. The growth inhibition in experiment [5] (setting [7]) is -26%; in experiment [5] (setting [8]) it was 95% (active); in experiment [5] (at 50.0 µM), 80.5% (active); in experiment [6] (setting [7]), -24%; in experiment [6] (setting [8]), 41%; in experiment [6] (at 50.0 µM), 41.1%.

Take `C#CCN1CCN(C(=S)N/N=C(\C)c2ccccn2)CC1`: the growth inhibition in experiment [1] (setting [7]) was 22%; in experiment [1] (setting [8]), 99% (active); in experiment [1] (at 50.0 µM) it was 99.5% (active); in experiment [2] (setting [7]), 19%; in experiment [2] (setting [8]) it was 100% (active); in experiment [2] (at 50.0 µM) it was 99.7% (active). In addition, the growth inhibition in experiment [3] (setting [7]) was 20%; in experiment [3] (setting [8]), 100% (active); in experiment [3] (at 50.0 µM), 99.5% (active); in experiment [4] (setting [7]), 21%; in experiment [4] (setting [8]), 99% (active); in experiment [4] (at 50.0 µM), 99.4% (active). The growth inhibition was 14% in experiment [5] (setting [7]); 99% (active) in experiment [5] (setting [8]); 99.3% (active) in experiment [5] (at 50.0 µM); 52% in experiment [6] (setting [7]); 100% (active) in experiment [6] (setting [8]); 99.3% (active) in experiment [6] (at 50.0 µM).

As for `CCN(CC)CCCCSc1ccc([N+](=O)[O-])cc1[N+](=O)[O-]`, the growth inhibition in experiment [1] (setting [7]) was 27%; in experiment [1] (setting [8]), 45%; in experiment [1] (at 50.0 µM) it was 77.6% (active); in experiment [2] (setting [7]), 32%; in experiment [2] (setting [8]), 36%; in experiment [2] (at 50.0 µM), 45.4%. The growth inhibition in experiment [3] (setting [7]) was 32%; in experiment [3] (setting [8]), 68%; in experiment [3] (at 50.0 µM), 72.8% (active); in experiment [4] (setting [7]) it was 43%; in experiment [4] (setting [8]), 43%; in experiment [4] (at 50.0 µM), 59.3%. Moreover, the growth inhibition is 30% in experiment [5] (setting [7]); 47% in experiment [5] (setting [8]); 65.8% in experiment [5] (at 50.0 µM); 23% in experiment [6] (setting [7]); 44% in experiment [6] (setting [8]); 71.9% (active) in experiment [6] (at 50.0 µM).

Regarding `COc1ccc(/C=C2/C(=O)NC3SC=C(c4cccc([N+](=O)[O-])c4)N23)cc1` (stereo not given), the growth inhibition in experiment [1] (setting [7]) was 8%; in experiment [1] (setting [8]) it was 6%; in experiment [1] (at 50.0 µM) it was 33%; in experiment [2] (setting [7]) it was 0%; in experiment [2] (setting [8]), 2%; in experiment [2] (at 50.0 µM), 10.9%. The growth inhibition in experiment [3] (setting [7]) is -4%; in experiment [3] (setting [8]) it was -1%; in experiment [3] (at 50.0 µM), 32.6%; in experiment [4] (setting [7]), 34%; in experiment [4] (setting [8]), -23%; in experiment [4] (at 50.0 µM), 11.4%. In addition, the growth inhibition was 21% in experiment [5] (setting [7]); 13% in experiment [5] (setting [8]); 62.9% in experiment [5] (at 50.0 µM); 5% in experiment [6] (setting [7]); 23% in experiment [6] (setting [8]); 29.7% in experiment [6] (at 50.0 µM).

In the case of `O=[N+]([O-])c1ccc(CSSCc2ccc([N+](=O)[O-])cc2)cc1`, the growth inhibition in experiment [1] (setting [7]) was 5%; in experiment [1] (setting [8]), 18%; in experiment [1] (at 50.0 µM), 18.5%; in experiment [2] (setting [7]), 9%; in experiment [2] (setting [8]), 39%; in experiment [2] (at 50.0 µM) it was 16.7%. Also, the growth inhibition in experiment [3] (setting [7]) was 21%; in experiment [3] (setting [8]), 49%; in experiment [3] (at 50.0 µM), 41.5%; in experiment [4] (setting [7]), -3%; in experiment [4] (setting [8]) it was 36%; in experiment [4] (at 50.0 µM), -18.2%. The growth inhibition is 26% in experiment [5] (setting [7]); 66% in experiment [5] (setting [8]); 72.5% (active) in experiment [5] (at 50.0 µM); 10% in experiment [6] (setting [7]); 49% in experiment [6] (setting [8]); 28% in experiment [6] (at 50.0 µM).
